# Assay outcomes: PubChem, several laboratories
# eIF4H FP inh: inhibitors of RNA binding by human eIF4H; inhibition, % at 35 µM; Q15056; eIF4H fluorescence polarization binding assay; AID 2012; 290,000 compounds, 0.94% hits;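 further: calls also rest on retests at 20 µM and on dose response follow-up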
# PABP polyA inh: PABP-poly(A) binding inhibition; AID 2014; P11940; inhibition, % at 35 µM; 290,000 compounds, 1% hits; PABP-poly(A) RNA binding, fluorescence polarization;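 further: calls also rest on retests at 20 µM and on dose response follow-up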
# PERK inh: blocks human PERK kinase; inhibition, % at 5.6 µM; CHO PERK-DD fusion, SEAP luminescence translation reporter; 220,000 compounds, 0.17% hits; Q9NZJ5;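 active means inhibition above the mean inhibition of all tested compounds plus 3 SD, set separately per screening campaign, cut at about 2.9% in these data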;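 further: PERK kinase domain activated by AP20187 dimerizer at 100 nM; 0% = DMSO with dimerizer and 100% = rapamycin at 8.4 µM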
# MLLE-PAM2 inh: inhibitors of microRNA-mediated deadenylation, human PABP1 MLLE binding. GST-MLLE / FITC-PAM2 fluorescence polarization. AID 588489. inhibition, % at 20 µM. 360,000 compounds, 0.36% hits; in the data active means inhibition above about 35%, passing the limit was not always enough;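 further: plate controls were DMSO wells with GST-MLLE for no effect and wells lacking GST-MLLE protein for full effect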
# eIF4E-4G inh: inhibitors of eIF4E and eIF4G interaction in translation initiation; P63073+Q04637; TR-FRET eIF4E-eIF4GI(517-606) binding, 2 h; inhibition, % at 21.7 µM; 220,000 compounds, 0.37% hits; AID 782;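 active means inhibition above about 30%, limit read from the data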;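 further: 0% = full FRET control wells and 100% = background wells lacking eIF4GI fragment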
# * = called active by the depositor; u = inconclusive; x = not tested or not shown; [ ] = dose if it differs, or a comment. Most compounds without a hit are left out; they make up all but 1.6% or so of the library. Unless noted, how the calls were made is not given here.
SMILES,eIF4H FP inh,PABP polyA inh,PERK inh,MLLE-PAM2 inh,eIF4E-4G inh
CCC(=O)NCCCc1nc2ccccc2n1Cc1ccccc1F,-8.6,63.2*,-0.1,1.3,-5.7
Cc1cc(=O)[nH]c(SCC(=O)N2CCCc3ccccc32)n1,-5.0,3.1,0.2,24.0,0.8
COc1ccc(C(=O)NC(=S)NC2CCSC2=O)cc1 (stereo not drawn),-3.1,0.5,-0.1,38.4*,-7.2
COc1ccccc1NC(=S)NCCSc1ccc(Cl)cc1,-1.2,-9.9,-0.3,-32.7,32.5*
CCCCN(C(=O)CSCC(=O)Nc1ccc(OC)cc1)c1c(N)n(CC(C)C)c(=O)[nH]c1=O,x,x,x,11.1,x
O=C1C=C(c2ccccc2)C(c2ccccc2)C1O (stereo not drawn),x,x,x,-15.6,x
CC1CCc2[nH]c3ccc(C(=O)N4CCCC(C(F)(F)F)C4)cc3c2C1 (stereo not drawn),x,x,x,-7.9,x
CC(=O)NC(c1ccc(F)c(F)c1)c1nc(-c2ccncc2)cs1 (stereo not drawn),x,x,x,8.2,x
O=C(Cn1nc(C(=O)O)c2ccccc2c1=O)Nc1cc(S(=O)(=O)N2CCCCC2)ccc1Cl,x,x,x,-16.7,x
O=C(CCO)c1ccc(O)cc1,93.8*,50.7*,0.6,-13.3,10.2
O=C(N/N=C\c1ccc([N+](=O)[O-])o1)c1cncc(Br)c1,70.7*,54.2*,1.0,-2.2,-5.3
O=C(O)C1=NN(c2ccccc2)C(=O)C1,16.8,2.3,0.9,6.5,-2.5
COCCCn1c(=N)c(C(N)=S)cc2c(=O)n3cccc(C)c3nc21,x,x,x,21.8,x
CC(C)(C)OC(=O)C[C@H]1C/C=C\C[C@H](CC(=O)NCCO)C(=O)N2CCC[C@@H]2COC1=O,x,x,x,7.7,x
COc1ccc(NC(=O)CSc2nnc(N)s2)cc1S(=O)(=O)N1CCCCC1,x,x,x,-18.1,x
Cc1cc(C(=O)CN2C(=O)c3ccccc3C2=O)c(C)n1Cc1cccs1,23.8,-2.4,-0.4,-26.1,-3.5
C[C@]12CS(=O)(=O)C[C@H]1SC(=S)N2c1ccccc1,4.8,21.1,4.7*,-6.5,2.5
Cc1cccc(NC(=O)CCS(=O)(=O)c2cc3c(cc2Cl)NC(=O)CO3)c1,1.4,-5.2,x,14.1,x
CC1CCc2c(sc3ncnc(N4CCOCC4)c23)C1 (stereo not drawn),-2.0,7.0,-1.7,-1.2,-5.2
CCOC(=O)CN1C(=O)CC(c2ccc([N+](=O)[O-])cc2)C1=O (stereo not drawn),-15.2,-3.3,x,5.6,x
CCC(C(=O)OCC(=O)N1CCN(S(=O)(=O)c2ccc(C)cc2C)CC1)c1ccccc1 (stereo not drawn),x,x,x,1.0,x
N#CC(=C(c1ccccc1)c1ccccc1)c1ccccc1,x,x,x,-6.3,x
C(=Nc1cccc2c(N=Cc3ccco3)cccc12)c1ccco1,u,-5.0,0.1,66.7*,9.1
CCOC(=O)C(CC)(CC)C(=O)/C=C/c1ccc(Br)cc1,-1.1,-7.3,3.2*,8.3,-9.4
Nc1ccc2c(c1Cl)C(=O)c1ccc(N)c(Cl)c1C2=O,109.2*,78.8*,0.1,28.4,18.8
SMILES,eIF4H FP inh,PABP polyA inh,PERK inh,MLLE-PAM2 inh,eIF4E-4G inh
CCOc1ccccc1C(=O)NCC(=O)NCCCSc1ccccc1,-7.9,12.1,x,2.2,x
CCOC(=O)c1[nH]c2c(c1C)C(=O)CC(c1ccco1)C2 (stereo not drawn),99.3*,8.4*,1.5,-13.8,7.9
COCCNC(=O)c1c[nH]n2c(=O)cc(C3CCN(C(=O)OC(C)(C)C)CC3)nc12,-8.9,3.2,3.8*,-4.2,-4.8
CC(=O)c1ccc(OCC(=O)OCC(=O)N(CC(C)C)c2c(N)n(Cc3ccccc3)c(=O)[nH]c2=O)cc1,x,x,x,11.2,x
Nn1c(SCc2ccccc2F)nnc1-c1ccccn1,4.1*,61.3*,-1.1,-7.5,-3.2
CN(c1cccc(Cl)c1)S(=O)(=O)c1cccc(C(=O)NN2CCOCC2)c1,x,x,x,-8.5,x
CCN(CC)c1ccc(NC2=C(Cl)C(=O)c3ccccc3C2=O)cc1,-4.0,-4.6,0.1,44.8*,19.4
CC(C)C(=O)NNc1ccc(C(F)(F)F)cn1,0.2,9.8,3.6*,2.0,0.5
COC(=O)[C@]1(C)N[C@H](CN(C)C(C)=O)[C@@H]2C(=O)N(Cc3ccccc3)C(=O)[C@@H]21,x,x,x,-3.2,x
CN(C)CCOC(=O)c1ccc2c(c1)S(=O)(=O)c1ccccc1C2=O,-2.7,-8.0,0.8,10.5,35.0*
CCS(=O)c1ccccc1C(=O)OCC(=O)Nc1ccc2ccccc2c1 (stereo not drawn),x,x,x,0.6,x
CCc1nc2ccc(C(=O)NCc3ccccc3OC)cn2c1N(C)Cc1ccc(OC)cc1,x,x,x,4.9,x
Cc1c(C)c2ccc(OC(C)C(=O)N[C@@H](Cc3c[nH]c4ccccc34)C(=O)O)c(C)c2oc1=O (stereo partly drawn),-5.3,20.1,x,-0.2,x
CCN(CC)CCCN1C(=O)C(O)=C(C(=O)c2ccc(C)o2)C1c1ccc(C)o1 (stereo not drawn),18.3,120.4*,0.5,0.1,-2.1
O=C(O)c1ccc(S(=O)(=O)N(Cc2ccccc2)C2CCCCC2)cc1,-3.7,4.8,x,6.2,x
COc1ccc(C(=O)NCCCNC(=O)c2ccccn2)cc1Br,4.0,1.5,x,-1.6,x
COC(=O)c1c(NC(=O)CC2Nc3cc(C)c(C)cc3NC2=O)sc(C)c1C (stereo not drawn),86.5*,0.2*,0.8,-72.3,-4.0
CN=C1SC(CC(=O)Nc2ccccc2F)C(=O)N1C (stereo not drawn),-8.5,-1.0,4.4*,1.0,0.2
CCOC(=O)C1(Cc2cccc(OC)c2)CCCN(Cc2c(C)nn(C(C)C)c2C)C1 (stereo not drawn),-0.8,-5.3,-1.6,-13.1,97.1*
Cc1ccc(S(=O)(=O)N2CCCCC2)cc1NC(=O)CNCc1ccco1,83.0*,2.4*,0.8,2.3,-5.3
CC1C2C(c3ccccc3)N(C)C(=O)N(C)C2N(C)C(=O)N1C (stereo not drawn),57.2*,55.7*,2.7,20.8,3.9
CC(C)Oc1ccc(C(=O)NC2(C(F)(F)F)N=C3SCCN3C2=O)cc1 (stereo not drawn),-7.1,-8.2,-0.1,46.4*,-0.5
O=[N+]([O-])c1ccc(N/N=C/c2ccc(O)c(O)c2O)c(S(=O)(=O)N2CCOCC2)c1,89.6,30.5*,0.5,-13.8,20.2
COc1ccc(OC)c(C2=C/C(=C/c3ccccn3)C(=O)O2)c1,90.7*,1.6,1.1,-41.5,-3.5
O=C(/C=C/c1cccs1)Nc1scc(-c2ccccc2)c1C(=O)O,8.1,3.2,0.1,-4.0,92.4*
SMILES,eIF4H FP inh,PABP polyA inh,PERK inh,MLLE-PAM2 inh,eIF4E-4G inh
Cc1cccc(OCC(=O)N(Cc2cccs2)C2CCS(=O)(=O)C2)c1C (stereo not drawn),83.0*,0.5,0.1,8.6,-16.4
CC1CCCCN1C(=O)COC(=O)c1cc(Cl)c2c(c1)OCO2 (stereo not drawn),x,x,x,7.5,x
O=C(NCSc1ccccc1)c1ccccc1,x,x,x,41.7*,x
CCN1C(=O)[C@@H]2[C@@H]3CN(S(=O)(=O)c4ccc(C)cc4)[C@@H](c4ccccc4Cl)[C@@H]3C(=O)C[C@@H]2C1=O,x,x,x,8.5,x
N#CCCN(Cc1ccccc1)C(=O)CCC(=O)c1ccc(F)cc1,x,x,x,-23.7,x
C/C(=N\NC(=S)Nc1cccc(C)c1)c1cc2ccccc2o1,6.7,3.6,-0.1,43.0*,-0.8
COCCCNC(=S)N(CCO)Cc1cc2cc3c(cc2[nH]c1=O)OCCO3,-5.4,1.4,x,40.5*,x
CC(C)CNC(=S)N1CCC(NC(=O)c2ccco2)CC1,-7.8,-3.1,1.7,-106.2,0.6
